Consider 55 compounds from ChEMBL document CHEMBL4513216, “Probing the Open Global Health Chemical Diversity Library for Multistage-Active Starting Points for Next-Generation Antimalarials” (ACS Infect Dis, 2020).

Out of some 69,000 compounds screened, about 8,600 (12%) showed an effect of 50% or more. The list comes from a sample in which strong results are over-represented; it also holds similar structures and randomly drawn compounds.

This test has as its system Plasmodium berghei. Description: Screen against P. berghei liver stage (PbLuc), transformed with Luciferase, at 10uM. The class given is functional, HepG2. As to conditions: tested at 10 uM.
Take `Cc1ccc(CN(C)C(=O)CN2CCCCC2Cn2cncn2)o1` (stereo not given): the INHIBITION worked out at 40.5%. In the case of `CCn1cnnc1C1CCN(C(=O)c2cccc(OC)c2OC)CC1`, the INHIBITION came to 22.3%. Consider `CC(=O)NCc1nnc2n1CCN(c1nc(C)nc3sccc13)CC2`, for which the INHIBITION came out at 55%. For `CCN(CC)[C@@H]1CN(C(=O)c2ccc(C#N)cc2)[C@@H]2CCCO[C@H]12` the value was 73.6%.

Regarding `Cc1nn(C)c2cnn(CC(=O)NCc3cccs3)c12`, the INHIBITION amounted to 8.49%. For `Cc1c(F)cccc1S(=O)(=O)NCC(C)(C)CC(C)O` (stereo not given) the value was -11.9%; for `COc1ccc(CCNC(=O)C(C)Nc2cccc(C)c2C)cc1` (stereo not given), 20.9%.

Take `OCCN1CCC(c2csc(Nc3cnccn3)n2)CC1`: the INHIBITION is reported as 0.825%. With `Cc1ccc(C)c(CS(=O)(=O)CC(=O)NCCCOC(C)C)c1` the figure was -2.19%; with `Cc1csc(N2CCN(C(=O)c3cc(C4CC4)[nH]n3)CC2)n1`, 12%.

For `CSc1nccn1-c1ccc(C(=O)NCC2CC2)cc1`, the INHIBITION was 36.1%.

Take `COc1cccc(CN2CCCC(c3cc(C(N)=O)[nH]n3)C2)c1` (stereo not given): the INHIBITION came out at -7.31%.

`Cc1nccn1CCN(C)C(=O)C1CCN(C(=O)C2CCCC2)CC1`: the INHIBITION is 48.9%. For `CCOCC1CN(Cc2cccc(C#N)c2)Cc2nccn2C1` (stereo not given) the value was 41.8%; for `O=C(NCCn1nc(-n2cncn2)ccc1=O)c1ccc(F)cc1F`, 7.77%. As to `Cc1ncc(C(=O)NCCNc2ccncc2)s1`, the INHIBITION was -21.3%. With `OC1CCCN(Cc2ccnc(-c3cccnc3)n2)C1` (stereo not given) the figure was 19.6%; with `Cc1nc[nH]c1CN1C[C@@H]2OCCN(c3ncccn3)[C@@H]2C1`, 42.7%; with `CN1CCN(Cc2ccccc2CNC(=O)c2cc(Cl)ccc2F)CC1`, 63.3%. With `CCCn1nccc1NC(=O)CN1CCc2cnc(C(C)C)nc2C1` the figure was 55%; with `COc1cccc(OC)c1CN1CC(O)CN(S(C)(=O)=O)CC1=O` (stereo not given), 46.4%; with `O=C(O)c1cnc(N2CCC(c3nccn3CC3CC3)CC2)c(Cl)c1`, 25.9%. With `Cn1ncc(C(=O)N2CCOCC2)c1Cl` the figure was 0.57%. As for `Cn1ncc(N2CCOC(CCNC(=O)N3CCCCC3)C2)cc1=O` (stereo not given), the INHIBITION is recorded as 47.4%. With `N#Cc1ccc(CNC2CCN(CCc3ccncc3)CC2)cc1` the figure was 51.1%. With `CCNc1nc2cn(-c3ccc(Cl)cc3)c(=O)c-2c[nH]1` the figure was -64.5%; with `CCC(C)N(Cc1cccnc1)Cc1ccc2c(c1)OCCO2` (stereo not given), 52.5%; with `COCCN1C[C@@H]2CC[C@H]1CN(Cc1nc3ccccc3n1C)C2`, -35%. For `CCN(CCn1cccn1)Cc1nc(-c2ccoc2)oc1C` the value was -31.9%. As to `CS(=O)(=O)CCC(=O)Nc1cc(Cl)c(Cl)cn1`, the INHIBITION is listed as 35.2%. For `COCC1CN(Cc2ccc(OC)cc2)S(=O)(=O)c2cnccc2O1` (stereo not given) the value was 13.9%. With `CCNC(=O)N1CCC(NC(=O)NCCc2cccc(C)c2)C1` (stereo not given) the figure was 77.7%; with `OC(CN1CCN(Cc2cc(F)cc(F)c2)CC1)C1CC1` (stereo not given), 5.85%. For `Nc1nc(CN2CCN(c3nccs3)CC2)cs1` the value was 22.3%.

As to `Cc1ccc(OCC(C)NS(C)(=O)=O)cc1C` (stereo not given), the INHIBITION was 15.7%. For the compound `Cc1sc(C(=O)NS(C)(=O)=O)cc1-c1ccc(F)cc1`, the INHIBITION is given as 32.7%. Take `O=C(NCCn1ccnc1-c1cc2n(n1)CCNC2)c1ccc(F)cc1`: the INHIBITION was 8.08%.

Regarding `CN(C)CC1(O)CCN(C(=O)Cc2ccc3c(c2)CCC3)C1` (stereo not given), the INHIBITION turned out to be 19.5%. With `CC1(C)CC(NC(=O)c2cnn(-c3ccccc3F)c2N)CC(C)(C)N1` the figure was -33%; with `CCn1cc(CN(C)Cc2cnn(-c3ccc(F)cc3)c2)cn1`, 17%; with `COc1ccc(Oc2nccc3occc23)cc1CN1CCCC1`, -4.23%. As for `COc1cccc(CN(C)CC(=O)NC2(C)CCS(=O)(=O)C2)c1` (stereo not given), the INHIBITION was -27.9%. With `c1ccc(CCCN2CCN(CCn3cncn3)CC2)cc1`, the INHIBITION was 15.1%. As to `O=C1CO[C@H]2CCN(C(=O)c3ccc4c(c3)CCCC4)CC[C@@H]2N1`, the INHIBITION came to 16.675%. Consider `CSC1=Nc2c(cnn2-c2ccc(Cl)cc2)C2=NCCCN12`, for which the INHIBITION came to 64.8%. For `Clc1ccc2nc(N3CCC(NCCCC4CCOC4)CC3)sc2c1` (stereo not given) the value was 88.1%; for `c1cnc(-c2nc(CN3CCOC(Cn4cncn4)C3)cs2)nc1` (stereo not given), 88.1%. Turning to `COCC1CN(Cc2ccc(F)cc2)Cc2nnn(CC3CC3)c21` (stereo not given), the INHIBITION was -9.54%. Consider `COCc1ccc(CNCc2c(C)nn(C)c2N(C)C)cc1`, for which the INHIBITION is 33.7%. Consider `Cc1cc(C)n(CC2CCCN2C(=O)c2cccnc2N(C)C)n1` (stereo not given), for which the INHIBITION turned out to be 21%. With `Cc1cc(CN[C@@H](Cc2ccccc2)C(N)=O)c(C)s1` the figure was 53.3%; with `O=C(c1cnco1)N1CCC(Cc2cccc3ncccc23)CC1`, 44.9%; with `CS(=O)(=O)N1Cc2cnn(CC3CC3)c2C(COCC2CC2)C1` (stereo not given), 53.4%. For `CNc1ncc(CN(C)C2CCN(C(C)C)CC2)cn1` the value was -52.2%. For `COCCOc1ncccc1CNC(=O)N1CCOCC1` the value was 44.3%.
